Potency data for 1 compound are collected here from ChEMBL document CHEMBL1201862, “PubChem BioAssay data set” (2004).

Structures are written as SMILES. These assays gave more results; the selection is not random. The source made the active and inactive calls. The calls are words filed in the database; no cut-off is given here.

The target of this experiment is Luciferin 4-monooxygenase (Photinus pyralis) (UniProt P08659).
Luciferin 4-monooxygenase (Photinus pyralis), sequence (P08659 whole entry): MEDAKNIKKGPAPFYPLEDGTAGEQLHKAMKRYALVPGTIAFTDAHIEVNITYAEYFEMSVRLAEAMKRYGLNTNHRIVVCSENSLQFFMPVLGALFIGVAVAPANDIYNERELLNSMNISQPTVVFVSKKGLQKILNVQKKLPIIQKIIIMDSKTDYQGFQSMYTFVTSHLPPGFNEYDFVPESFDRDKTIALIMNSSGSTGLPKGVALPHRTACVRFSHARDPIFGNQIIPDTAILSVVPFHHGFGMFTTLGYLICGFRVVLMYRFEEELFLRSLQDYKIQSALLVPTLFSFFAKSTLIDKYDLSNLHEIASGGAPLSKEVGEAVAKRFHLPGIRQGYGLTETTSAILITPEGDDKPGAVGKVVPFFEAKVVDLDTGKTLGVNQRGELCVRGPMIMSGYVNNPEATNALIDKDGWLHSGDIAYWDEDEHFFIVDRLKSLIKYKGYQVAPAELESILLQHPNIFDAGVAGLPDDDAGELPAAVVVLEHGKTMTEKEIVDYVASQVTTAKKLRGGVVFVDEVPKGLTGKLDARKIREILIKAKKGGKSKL

In the case of `CC(O)[C@@H]1NC(=O)[C@H](CCCCN)NC(=O)[C@@H](Cc2c[nH]c3ccccc23)NC(=O)[C@H](Cc2ccccc2)NC(=O)[C@@H](NC(=O)[C@H](N)Cc2ccccc2)CSSC[C@@H](C(=O)N[C@H](CO)[C@@H](C)O)NC1=O` (stereo partly specified), the Potency entry was “inactive”.
